Compounds with a hit are over-represented: about 0.78% of the library has one in this group of screens.
RGS7-Gao: modulates binding of RGS7 to human Galphao. P09471. Multiplexed bead flow cytometry; actives lie on both sides. binding response (% of control), % at 10 µM. hit rate 0.35% among 220,000. AID 1439; in the data active = binding response below about 49% or above about 150%;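 note: fluorescent Galphao held in activated GDP-AlF4 state binding bead-coupled RGS7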
Target sequence (P09471 whole entry, looked up): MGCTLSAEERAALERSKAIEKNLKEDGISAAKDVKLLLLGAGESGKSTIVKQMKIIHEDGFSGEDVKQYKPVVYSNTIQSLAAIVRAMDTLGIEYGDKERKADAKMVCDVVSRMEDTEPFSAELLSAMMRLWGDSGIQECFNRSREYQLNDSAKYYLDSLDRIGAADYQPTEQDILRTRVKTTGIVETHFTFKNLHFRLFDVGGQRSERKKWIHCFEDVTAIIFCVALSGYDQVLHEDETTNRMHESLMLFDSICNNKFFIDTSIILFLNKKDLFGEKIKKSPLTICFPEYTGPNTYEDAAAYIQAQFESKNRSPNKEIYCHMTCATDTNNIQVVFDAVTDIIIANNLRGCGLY
RGS16-Gao: regulators of human RGS16-Galphao interaction; O15492+P09471; bead-based flow cytometry RGS16-Galphao binding, fluorescence; actives lie on both sides; binding response (% of control), % at 10 µM; hit rate 0.38% among 220,000;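 note: Galphao activated by GDP with aluminum fluoride before binding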
RGS8-Gao reg: regulators of human RGS8-Galphao interaction | P09471 | multiplexed bead flow cytometry, RGS8-Galphao binding; actives lie on both sides | response (percent of control binding), % at 10 µM | hit rate 0.34% among 220,000 | AID 1423; in the data active = response below about 60% or above about 140%; inactive = in between;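 note: Galphao activated as the GDP aluminium fluoride complex binding bead-coupled RGS8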
RGS4-Gao reg: modulates binding of RGS4 to human Galphao | P09471 | Multiplexed bead flow cytometry; actives lie on both sides | AID 1415 | binding response (% of control), % at 10 µM | hit rate 0.33% among 220,000; in the data active = binding response below about 49% or above about 150%; inactive = in between;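 note: fluorescent Galphao activated with aluminum fluoride binding bead-coupled RGS4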
RGS-Gao: regulators of human RGS4-Galphao interaction | shares compounds with RGS16-Gao | multiplexed bead flow cytometry, RGS–Galpha-o binding | RGS4–Galpha-o binding response, % at 10 µM | hit rate 99% among 1,600 | AID 1504;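 note: fluorescently labeled Galpha-o bound to GDP with aluminium fluoride binding biotinylated RGS beads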
Avidin counter: counter-screen: compounds disrupting biotin binding to avidin beads; AID 1783; streptavidin beads, fluorescein-biotin binding, flow cytometry; 1,700 tested, under 10 active; inhibition, % at 10 µM; shares compounds with RGS16-Gao;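 active = inhibition above 50%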;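 note: median green fluorescence of gated singlet beads compared with DMSO control wells; 0% = DMSO wells and 100% = complete loss of bead fluorescence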
RGS8-Gao single: RGS8-Galphao interaction regulation, single point confirmation | bead-based flow cytometry RGS8-Galphao binding, fluorescence; actives lie on both sides | hit rate 3% among 1,700 | shares compounds with RGS16-Gao | binding response (% of control), % at 10 µM; in the data active = binding response below about 72% or above about 130%; inactive = in between;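 note: Galphao activated as GDP AlF4 complex before binding bead RGS8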
RGS7-Gao confirm: confirmation of regulators of human RGS7-Galphao interaction; shares compounds with RGS16-Gao; bead-based flow cytometry RGS7-Galphao binding; actives lie on both sides; response (percent of control binding), % at 10 µM; hit rate 7.8% among 1,700; in the data active = response below about 75% or above about 130%; inactive = in between;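 note: fluorescent Galphao activated with GDP and aluminum fluoride binding bead-coupled RGS7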
RGS16-Gao single: RGS16-Galphao interaction regulation, single point confirmation; bead-based flow cytometry, RGS16-Galphao binding; actives lie on both sides; response (% of control binding), % at 10 µM; hit rate 4% among 1,700; shares compounds with RGS16-Gao; in the data active = response below about 74% or above about 130%; inactive = in between;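 note: Galphao activated as the GDP aluminium fluoride complex binding bead-coupled RGS16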
RGS4-Gao confirm: confirmation of regulators of human RGS4-Galphao interaction; hit rate 4% among 1,700; RGS4-Galphao binding, multiplexed bead flow cytometry; actives lie on both sides; binding response (% of control), % at 10 µM; shares compounds with RGS16-Gao; in the data active = binding response below about 74% or above about 130%; inactive = in between
RGS19-Gao conf: RGS19-Galphao interaction regulation, single point confirmation. bead-based flow cytometry RGS19-Galphao binding; actives lie on both sides. AID 1841. shares compounds with RGS16-Gao. response (percent of control binding), % at 10 µM. hit rate 5% among 1,700; in the data active = response below about 50% or above about 160%; inactive = in between;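 note: 100% = no compound control and 0% = blank background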
Target sequence (P09471 whole entry, looked up): as above
Target sequence (P49795 whole entry, looked up): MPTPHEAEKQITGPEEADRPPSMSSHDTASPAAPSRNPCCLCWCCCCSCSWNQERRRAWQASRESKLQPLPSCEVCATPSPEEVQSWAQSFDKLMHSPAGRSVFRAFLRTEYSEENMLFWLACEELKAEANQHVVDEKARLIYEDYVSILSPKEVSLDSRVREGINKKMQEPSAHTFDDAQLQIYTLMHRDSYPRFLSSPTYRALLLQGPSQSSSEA
Active calls of the source: *; ? = inconclusive; . = no result given; [ ] = dose if it differs, or a comment. Unless noted, the rule behind the calls is not given here.

SMILES	RGS7-Gao	RGS16-Gao	RGS8-Gao reg	RGS4-Gao reg	RGS-Gao	Avidin counter	RGS8-Gao single	RGS7-Gao confirm	RGS16-Gao single	RGS4-Gao confirm	RGS19-Gao conf
O=S(=O)(c1ccc(F)cc1)N1CCC(N2CCCC2)CC1	163*[activator]	109	102	107	107*	.	.	.	.	.	.
CC1CCCC(C)N1/N=C/C=C/c1ccccc1[N+](=O)[O-] (stereo not drawn)	103	98	103	100	.	.	.	.	.	.	.
O=C(Nc1nc(-c2cccnc2)cs1)c1cccc([N+](=O)[O-])c1	103	105	103	103	.	.	.	.	.	.	.
O=C(Nc1cccc2ncccc12)c1ccc(Br)c([N+](=O)[O-])c1	121	246	150*[activator]	120	120*	1	104	101	101	104	102
S=c1[nH]nc(-c2ccc3ccccc3n2)n1-c1ccc(Cl)cc1	119	177*[activator]	114	110	110*	-2	91	101	92	95	99
CCN1/C(=C/c2ccc3cccc(C)c3[n+]2CC)Sc2ccccc21	161*[activator]	274	127	196*[activator]	.	2	100	110	100	102	116
Cc1ccc(S(=O)(=O)N/N=C/c2cccc([N+](=O)[O-])c2)cc1	80	-8.2*	74	83	83*	1	99	90	96	94	81
CCNC(=O)Cn1c(=O)c(=O)n(Cc2ccccc2)c2ccc(Cl)cc21	171*[activator]	243*[activator]	84	162*[activator]	.	0	103	102	103	104	99
CCN(Cc1ccccc1)C(=O)Cn1cc2c(n1)CCCC2	104	101	100	106	.	.	.	.	.	.	.
COCCn1c(C)cc(C(=O)COC(=O)c2ccc3ncsc3c2)c1C	15*	-53*	47*	-46*	.	1	94	98	85	81	128
OC(c1ccccc1)(c1ccccc1)C1CCN(C(=S)NCCc2ccccc2)CC1	107	102	103	101	.	.	.	.	.	.	.
O=C(NCCSCc1ccc(Cl)cc1Cl)c1ccc(CN2CCOCC2)cc1	-2.0*	-10*	13*	-21*	.	1	99	100	99	99	108
O=C1CC(=O)CC(c2ccccc2)C1	96	110	100	102	.	.	.	.	.	.	.
Cc1cc(C)c(-c2cc(NC(=O)CSc3n[nH]c(N)n3)n(-c3ccccc3)n2)cc1C	-16*	-38*	6.7*	-44*	.	0	100	106	102	103	106
Cc1cc(C)c2c(=O)n(CC(=O)Nc3ccc(Cl)cc3)sc2n1	?	12*	67	101	101*	1	68*	108	15*	96	17*
COCCCNc1ccnc2c(Cl)cccc12	101	.	99	98	.	0	100	97	99	100	113
CCOC(=O)c1c(C)[nH]c(C(=O)COC(=O)C2CC(=O)N(Cc3ccccc3)C2)c1C (stereo not drawn)	218*[activator]	511	163*[activator]	166*[activator]	.	0	99	95	92	95	93
COc1ccc(-c2nnc(N(C)C(=O)C3CCCO3)s2)cc1 (stereo not drawn)	104	111	104	104	.	.	.	.	.	.	.
CCc1nc(SCc2cccnc2)[nH]c(=O)c1C	105	309*[activator]	124	108	108*	1	92	91	91	92	68
CCCN(CCC)c1nc(N(CCC)CCC)[nH]c(=O)n1	5.2*	9.2*	20*	16*	.	1	99	99	98	99	97
COc1ccc(/C(O)=C2\C(=O)C(=O)N(Cc3ccco3)C2c2cc(OC)ccc2OC)cc1 (stereo not drawn)	26*	21*	24*	31*	.	-1	100	102	101	100	94
CCNc1ccc(S(=O)(=O)N(C)C)cc1NCC(=O)Nc1ccccc1F	104	112	107	102	.	.	.	.	.	.	.
CC(C)OC(=O)CSc1nnc(CNc2ccc(Cl)cc2)n1Cc1ccccc1	99	90	100	89	.	.	.	.	.	.	.
CCc1ccc(Nc2nnc(SCn3nnc4ccccc4c3=O)s2)cc1	98	101	101	98	.	.	.	.	.	.	.
Cc1ccc(S(=O)(=O)N(Cc2cc3cc4c(cc3[nH]c2=O)OCCO4)CC2CCCO2)cc1 (stereo not drawn)	101	98	103	96	.	.	.	.	.	.	.
SMILES	RGS7-Gao	RGS16-Gao	RGS8-Gao reg	RGS4-Gao reg	RGS-Gao	Avidin counter	RGS8-Gao single	RGS7-Gao confirm	RGS16-Gao single	RGS4-Gao confirm	RGS19-Gao conf
CC1(C)NC(=O)N(CC(=O)Nc2nc(-c3ccc(F)cc3)cs2)C1=O	216*[activator]	100	94	133	133*	0	95	69*	83	83	49*
Cc1nc2ccc(NC(=O)N(C(C)C)C(C)C)cc2s1	169*[activator]	124	108	98	98*	1	102	102	101	99	104
NC(CC(=O)O)c1ccc(Br)cc1 (stereo not drawn)	105	179*[activator]	125	107	107*	0	102	103	102	103	104
Cc1ccc([N+](=O)[O-])cc1NC(=O)Cc1ccc(F)cc1	.	.	.	.	.	1	99	102	102	102	99
CCN1C/C(=C/c2ccc(N3CCOCC3)cc2)C(=O)/C(=C/c2ccc(N3CCOCC3)cc2)C1	105	101	102	103	.	.	.	.	.	.	.
O=C(Cn1cc(C(F)(F)F)ccc1=O)Nc1cccc(S(=O)(=O)N2CCOCC2)c1	136	99	101	106	.	.	.	.	.	.	.
CCc1ccc(NC(=O)CSc2nnc(Cn3c(=O)sc4ccccc43)n2C)cc1	104	105	102	103	.	.	.	.	.	.	.
O=C(CN1C(=O)NC2(CCOc3ccccc32)C1=O)Nc1ccc2c(c1)OCCO2 (stereo not drawn)	99	99	100	97	.	.	.	.	.	.	.
CC1=NN(C(C#N)c2ccc([N+](=O)[O-])cc2)C(C)(C)C1 (stereo not drawn)	?	122	106	108	.	.	.	.	.	.	.
Cc1cc(NC(=O)C2CCCCC2)n(-c2nc3ccccc3[nH]2)n1	99	102	100	101	.	.	.	.	.	.	.
CCOC(=O)C(NC(C)=O)(Nc1cccc(F)c1)C(F)(F)F (stereo not drawn)	103	103	106	104	.	.	.	.	.	.	.
Cc1cc(NC(=O)C(=O)c2cn(C)c3ccccc23)no1	165*[activator]	106	104	110	110*	-1	109	102	108	105	101
